# Measured values: PubChem BioAssay
# For part of these data: Results with a measured potency or affinity are listed apart. Active and inactive are the calls of the source.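 How the source made its calls, unless noted: active means fitted half-maximal concentration within the tested dose range, moderate curve steepness, a statistically real signal drop, and little compound fluorescence or tag-binding interference; inactive means the rest.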
# How the values were obtained:
# [1] = target: Cell division control protein 42 homolog (Homo sapiens) (UniProt P60953); experiment: inhibition of fluorescent GTP binding to constitutively active Cdc42 – biochemical, multiplex bead flow cytometry, Bodipy-FL-GTP, dose response (AID 1333)
# [2] = target: Cell division control protein 42 homolog (Homo sapiens) (UniProt P60953); experiment: inhibition of fluorescent GTP binding to wildtype Cdc42 – biochemical, multiplex bead flow cytometry, Bodipy-FL-GTP, dose response (AID 1334;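 active means fitted half-maximal concentration within the tested range, moderate curve steepness, significant signal drop, and little compound fluorescence or bead-linkage interference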); conditions: bead-based flow cytometry, Bodipy-FL-GTP binding to GST-Cdc42; at 100 µM (top of the series) unless noted
# [3] = target: GTPase HRas (Homo sapiens) (UniProt P01112); experiment: Ras wt fluorescent GTP loading blockade – biochemical, wildtype, multiplex bead flow cytometry, dose response (AID 1335;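 active means fitted half-maximal concentration within 10 nM to 100 µM, steepness 0.5 to 2, significant signal drop, low assay interference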); conditions: bead-based flow cytometry, Bodipy-GTP binding to GST-Ras; at 100 µM (top of the series) unless noted
# [4] = tested on: Ras-related protein Rab-7a (dog), GTP binding; experiment: blockers of fluorescent GTP binding to Rab7 – biochemical, wildtype, multiplex bead flow cytometry, dose response (AID 1336; call rule not given here)
# [5] = target: Ras-related C3 botulinum toxin substrate 1 (Homo sapiens) (UniProt P63000); experiment: inhibition of wildtype Rac1 nucleotide loading – biochemical, multiplex bead flow cytometry, dose response (AID 1340;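 active means dose curve with midpoint inside tested range, moderate steepness, plateau gap beyond fit error, low compound glow and bead-link interference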); conditions: GST-Rac1 beads, Bodipy-FL-GTP binding; at 100 µM (top of the series) unless noted
# [6] = target: GTPase HRas (Homo sapiens) (UniProt P01112); experiment: blockade of GTP loading onto mutant Ras – biochemical, activated mutant, multiplex bead flow cytometry, dose response (AID 1341;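 active means dose-response curve with midpoint inside the tested range, moderate steepness, significant amplitude and little compound fluorescence or bead-attachment interference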;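 further: GST-tagged constitutively activated Ras mutant immobilized on beads and multiplexed with other GTPases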)
# Chain of GTPase HRas (Homo sapiens) (P01112 whole entry, looked up): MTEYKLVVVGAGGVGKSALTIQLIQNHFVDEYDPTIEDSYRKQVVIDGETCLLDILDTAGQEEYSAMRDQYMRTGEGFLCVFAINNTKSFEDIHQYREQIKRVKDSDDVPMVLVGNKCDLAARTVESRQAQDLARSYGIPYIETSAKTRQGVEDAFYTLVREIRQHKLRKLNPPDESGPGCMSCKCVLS
# Chain of Cell division control protein 42 homolog (Homo sapiens) (P60953 whole entry, looked up): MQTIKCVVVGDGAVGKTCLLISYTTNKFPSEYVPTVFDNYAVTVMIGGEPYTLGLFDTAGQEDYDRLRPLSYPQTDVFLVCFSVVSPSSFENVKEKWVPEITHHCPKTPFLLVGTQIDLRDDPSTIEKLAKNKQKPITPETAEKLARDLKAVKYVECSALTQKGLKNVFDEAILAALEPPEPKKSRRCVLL
Structure (SMILES),outcome [1],"fluorescence, percent of control (lower = inhibition) [2] [%]","GTP binding, percent of control [3] [%]",outcome [4],"GTP binding signal, raw median fluorescence (lower = inhibition) (MCF (arbitrary fluorescence units)) [5]",outcome [6]
CCN1C(=O)C(CC(=O)Nc2ccc(F)cc2)N(CCc2ccc(OC)cc2)C1=S (stereo not given),inactive,33.8,78.6,inactive,239,inactive
COc1ccc(Nc2ccccc2C(=O)O)cc1,inactive,45.2,92.5,inactive,262,inactive
COc1cccc(/C=N/Nc2nn3cnnc3c3ccccc23)c1,inactive,36.5,47.3,inactive,120,inactive
O=C(Nc1ccccc1F)c1ccccc1-c1ccccc1,inactive,47.5,60.2,inactive,203,inactive
COC(=O)C1=C(C)NC(=O)/C1=C\c1cc(C)n(-c2c(C)cccc2C)c1C,inactive,37,84.9,inactive,308,inactive
COc1ccc(CNCc2ccc(C(=O)O)s2)cc1,inactive,64.9,89.4,inactive,33.5,inactive
O=C(O)CSc1nc2ccccc2n1CCOc1ccccc1F,inactive,58.4,90.3,inactive,37.2,inactive
Cc1ccc(-c2csc3nc4c5ccccc5c(NCCCN(C)C)nn4c(=O)c23)cc1,inactive,61.7,96.5,inactive,192,inactive
CCN1C(=O)/C(=C/C=C2/Sc3ccc4ccccc4c3N2CCO)SC1=S,inactive,27.6,59.2,inactive,179,inactive
Cn1c(N/N=C/c2cccs2)nc2c1c(=O)n(Cc1ccccc1)c(=O)n2C,inactive,39.1,51.7,inactive,143,inactive
Cc1n[nH]c(=S)c2nn(-c3ccccc3F)c(C)c12,inactive,48.5,62.5,inactive,179,inactive
Fc1cccc(CSc2ccc3nnc(-c4cccnc4)n3n2)c1,inactive,33.8,73.3,inactive,183,inactive
CC1=C(C#N)c2nc(N)c(C#N)c(C)c2/C1=C\c1ccc(-c2ccccc2C(=O)O)o1,inactive,30.1,74.4,inactive,159,inactive
CC1=C(C(=O)Nc2ccccc2)C(c2ccc(Cl)cc2)n2c(s/c(=C/c3cccc(OCC(=O)O)c3)c2=O)=N1 (stereo not given),inactive,26.5,75.3,inactive,176,inactive
COc1cccc(N2CCN(C(=O)CCCCCNc3nc(=S)[nH]c4ccccc34)CC2)c1,inactive,38.1,79.5,inactive,264,inactive
O=C(O)c1ccc(CNCc2ccc(F)cc2)s1,inactive,61.1,84.5,inactive,34.7,inactive
CC1=NC(=O)C(N=Nc2ccccc2C(=O)O)N1c1ccccc1 (stereo not given),inactive,28.8,69.9,inactive,180,inactive
CCCCNc1nc(=S)[nH]c2cc(OC)c(OC)cc12,inactive,37.9,47.8,inactive,110,inactive
Cc1ccc(S(=O)(=O)N(C)C)cc1NC(=O)COC(=O)c1ccc(Cl)cc1,inactive,39.2,86,inactive,265,inactive
COc1ccc(OCc2nc3c4cc(OC)c(OC)cc4nc(=S)n3[nH]2)cc1,inactive,31.9,75.5,inactive,186,inactive

Structure (SMILES),outcome [1],"fluorescence, percent of control (lower = inhibition) [2] [%]","GTP binding, percent of control [3] [%]",outcome [4],"GTP binding signal, raw median fluorescence (lower = inhibition) (MCF (arbitrary fluorescence units)) [5]",outcome [6]
Cc1nn(-c2ccc(F)cc2)c(Cl)c1/C=C(\CC(=O)O)c1nc2ccccc2s1,inactive,77.1,127,inactive,160,inactive
CNC(=O)COC(=O)c1cc(NC(=O)c2ccco2)c(OC)c(OC)c1,inactive,39.3,78,inactive,158,inactive
COc1cccc(/C=C/C(=O)Nc2ccccc2N2CCOCC2)c1,inactive,33.2,83.5,inactive,243,inactive
CCOc1nnc(C)c2c(C)n(-c3ccc(Cl)cc3)nc12,inactive,52.2,66.3,inactive,197,inactive
Cc1ccccc1Nc1cc(C(=O)O)c2ccccc2n1,inactive,62.2,86.6,inactive,32.7,inactive
O=C(O)c1cn(CCOc2ccc(Cl)cc2)c2ccccc12,inactive,59.9,83.2,inactive,36.5,inactive
CC(C)c1cc(NCc2ccccn2)n2c(nc3ccccc32)c1C#N,inactive,34.4,77.4,inactive,178,inactive
Nc1nn2c(-c3ccccc3)cc(=O)[nH]c2c1N=Nc1ccc(Br)cc1,inactive,27.4,78.1,inactive,197,inactive
O=C(Nc1ccccc1C(=O)N1CCOCC1)C1CCC(=O)N1C1CCCC1 (stereo not given),inactive,51.3,62.7,inactive,210,inactive
O=C(O)COc1ccccc1/C=N/Nc1ccc(S(=O)(=O)Nc2ccc(Cl)cc2)cc1[N+](=O)[O-],inactive,28.1,79.9,inactive,174,inactive
Cc1ccc(C(=O)c2ccccc2C(=O)O)cc1,inactive,67.4,89.9,inactive,38.5,inactive
Cc1ccccc1CSCc1ccc(C(=O)O)o1,inactive,61.3,89.8,inactive,30.2,inactive
C/C(=N\NC(=O)c1c[nH]c2ccccc12)c1ccc(C)o1,inactive,29.9,68.2,inactive,150,inactive
Nc1c(S(=O)(=O)c2ccccc2)c2nc3ccccc3nc2n1/N=C/c1cccc(O)c1,inactive,91.2,81.1,inactive,105,inactive
O=C(O)c1nnn(Cc2ccccc2)c1C(=O)O,inactive,60.5,82.2,inactive,33,inactive
Cc1ccc(OCCn2cnc3cc([N+](=O)[O-])ccc3c2=O)cc1,inactive,38.1,85.1,inactive,190,inactive
CCOC(=O)c1sc(NC(=O)CSc2nnc(Cc3ccccc3)o2)c(C#N)c1C,inactive,36.5,56.1,inactive,118,inactive
CCCC(=O)c1ccc(N2CCOCC2)c(F)c1,inactive,48.4,65.7,inactive,212,inactive
N#Cc1ccc(OCc2ccc(C(=O)O)o2)cc1,inactive,63.6,87.2,inactive,37.7,inactive
CCC(C)N1C(=O)/C(=C/c2c(NCCCOC(C)C)nc3c(C)cccn3c2=O)SC1=S (stereo not given),inactive,130,136,inactive,244,inactive

Structure (SMILES),outcome [1],"fluorescence, percent of control (lower = inhibition) [2] [%]","GTP binding, percent of control [3] [%]",outcome [4],"GTP binding signal, raw median fluorescence (lower = inhibition) (MCF (arbitrary fluorescence units)) [5]",outcome [6]
O=C(COc1ccccc1C(=O)N/N=C\c1ccc(O)c(O)c1)N/N=C/c1ccc(O)c(O)c1,inactive,38,157,inactive,193,inactive
Nc1c(C(=O)C2CC2)sc2nc(-c3cccs3)cc(C(F)(F)F)c12,inactive,495,441,inactive,468,inactive
CCc1ccc(Sc2cc(C(=O)O)c3ccccc3n2)cc1,inactive,57.8,86,inactive,31,inactive
O=C1/C(=C\c2ccc(-c3ccccc3Cl)o2)SC(=S)N1CC1CCCO1 (stereo not given),inactive,29.8,35.9,inactive,116,inactive
O=C(O)c1ccccc1NCc1ccc2c(c1)OCO2,inactive,69.6,89.5,inactive,54,inactive
O=C(O)c1ccc(/C=N/NC(=O)c2cc(-c3ccc4c5c(cccc35)CC4)n[nH]2)cc1,inactive,28.2,71.2,inactive,151,inactive
COc1ccccc1OCCn1cc(C(=O)O)c2c(Cl)cccc21,inactive,48.6,191,inactive,52,inactive
CCOC(=O)C1=NN(c2ccc(C)cc2)CC1C(=O)OC (stereo not given),inactive,41.5,86.3,inactive,244,inactive
Cc1cccn2c(=O)c(/C=C3\SC(=S)N(CC(C)C)C3=O)c(NCCCOC(C)C)nc12,inactive,58.1,191,inactive,209,inactive
O=C(O)c1ccccc1OCc1ccccc1Br,inactive,84.6,98,inactive,65.5,inactive
CCOc1cc(/C=N/NC(=O)CSc2cccc3cccnc23)ccc1O,inactive,35.6,78.2,inactive,188,inactive
CN(C)c1ccc(/C=C2\SC(=S)N(Nc3ncc(C(F)(F)F)cc3Cl)C2=O)cc1,inactive,139,236,inactive,230,inactive
COc1ccc(C2=Nn3c(nnc3-c3ccccn3)SC2)cc1OC,inactive,34,44.4,inactive,112,inactive
Cc1nnc(SCC(=O)N2CCOCC2)c2ccccc12,inactive,49.3,61.1,inactive,192,inactive
Cc1ccccc1OCCn1cc(C(=O)O)c2c(C)cccc21,inactive,53,176,inactive,55.6,inactive
CCOC(=O)CNC(=O)c1cccnc1SCCc1ccccc1,inactive,46.7,125,inactive,65,inactive
Cc1cc(C)n(C(=O)CNC(=O)c2ccc3c(c2)OCCO3)n1,inactive,53.2,61.7,inactive,200,inactive
Cn1nc([N+](=O)[O-])c(C(C#N)c2ccccn2)c(Cl)c1=O (stereo not given),inactive,24,74.7,inactive,201,inactive
Cc1cccc(CSCc2ccc(C(=O)O)o2)c1,inactive,58.1,86.9,inactive,28.5,inactive
Cc1ccc(C(=O)O)c(OCc2ccccc2C)c1,inactive,62.4,208,inactive,59.3,inactive
